CYP2C19 inh: blocks human cytochrome P450 2C19 | CYP2C19 Supersomes, luciferin-H EGE luminescence, 30 min | inhibition, % at 5 µM | actives 21% (n = 96,000) | P33261 | AID 778;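 active = CYP2C19 inhibition above a set limit at 5 µM in the primary screen, cut at about 50% in these data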
PostGolgi ctrl: inhibits growth of the yeast control strain; efflux-deficient yeast background strain, growth absorbance A615, 16 h; inhibition, % at 10 µM; actives 5% (n = 98,000); AID 738
PostGolgi yeast: growth inhibition of a yeast mutant, post-Golgi transport screen | post-Golgi transport phenotypic cell assay | AID 739 | inhibition, % at 10 µM | actives 0.9% (n = 98,000);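 also: yeast cells grown in 1536-well plates; yeast grown about 18 h at 30C before absorbance read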
CYP2C9 inhib: human CYP2C9 inhibition; P11712; AID 777; actives 20% (n = 96,000); CYP2C9 Supersomes, luciferin-H conversion, luminescence; inhibition, % at 5 µM;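 active = blocking of liver enzyme CYP2C9 beyond about 50% at 5 µM, limit read from the data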
Target sequence (P11712 whole entry, looked up): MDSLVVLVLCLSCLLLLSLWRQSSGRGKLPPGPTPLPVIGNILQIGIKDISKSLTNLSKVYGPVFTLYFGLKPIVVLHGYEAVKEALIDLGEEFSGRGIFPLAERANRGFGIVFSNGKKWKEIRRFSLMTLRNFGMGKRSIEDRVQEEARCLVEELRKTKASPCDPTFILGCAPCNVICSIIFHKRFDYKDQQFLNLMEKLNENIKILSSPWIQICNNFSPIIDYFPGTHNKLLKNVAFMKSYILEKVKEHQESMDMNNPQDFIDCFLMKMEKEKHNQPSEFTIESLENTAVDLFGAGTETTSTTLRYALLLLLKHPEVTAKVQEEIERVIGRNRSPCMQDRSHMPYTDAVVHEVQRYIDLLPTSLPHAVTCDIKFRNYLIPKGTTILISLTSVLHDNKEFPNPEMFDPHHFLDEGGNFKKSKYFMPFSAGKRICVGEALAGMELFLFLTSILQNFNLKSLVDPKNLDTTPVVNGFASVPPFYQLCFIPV
CYP2C19 act: increases human CYP2C19 enzyme activity; recombinant CYP2C19, luciferin-H EGE luminescence; active compounds read high; 0 = fully inhibited enzyme, 1 = untreated enzyme; 96,000 tested, under 10 active; activation factor at 5 µM;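 active = activation factor of at least 2 at 5 µM in the primary screen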
CYP2C9 act: increases human cytochrome P450 2C9 activity. P11712. activation factor at 5 µM. actives 1.4% (n = 96,000). AID 1024. recombinant CYP2C9, luciferin-H conversion, luminescence; active compounds read high; factor 1 = untreated enzyme, 0 = blocked;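 active = activation factor of 2 or more for CYP2C9 at a 5 µM dose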
Large screens that a line does not name were inactive. A selection: hits, their analogues and other compounds. The true share with any hit is near 32%. Rule as the data show it, unless noted: active = inhibition above about 30%; inactive = the rest.

O=C(O)CCc1n[nH]c(=S)[nH]c1=O	none
CC(C)COc1nc2ccccc2nc1C(C#N)C(=O)NC1CCCCC1 (stereo not drawn)	none
O=S(=O)(c1cc(Cl)ccc1Br)N1CCCCC1	CYP2C19 inh 96, CYP2C9 act 3.2
Cn1c(CSc2nnc(SCc3ccccc3)s2)nc2ccccc21	CYP2C19 inh 60
Cc1ccc(NC(=O)c2nn(C34CC5CC(CC(C5)C3)C4)cc2[N+](=O)[O-])cc1	PostGolgi ctrl 60.9, PostGolgi yeast 79.4
Cc1nc(C)c(C(=O)C2=C(O)C(=O)N(CCCn3ccnc3)C2c2ccc(Cl)cc2)s1 (stereo not drawn)	CYP2C9 inhib 59
Cc1sc2ncnc(NCc3cccs3)c2c1C	CYP2C19 inh 52
CCn1c(=O)c2c3c(sc2n(C)c1=O)CCC3	none
O=C(NCCCn1ccnc1)c1cn(-c2ccccc2)nc1-c1ccccc1	CYP2C19 inh 64.1, CYP2C9 inhib 93.9
O=C(c1ccc(Br)o1)N1CCN(c2ccc3nnc(-c4ccc(F)cc4)n3n2)CC1	CYP2C9 inhib 67.0
O=C(NCc1ccc2c(c1)OCO2)c1ccc(CS(=O)(=O)c2cccc(C(F)(F)F)c2)o1	CYP2C19 inh 76, PostGolgi yeast 96, CYP2C9 inhib 94
Cc1cc(-c2ccccc2)c2c3c(c(-c4ccccc4)n2n1)c(=O)n(C)c(=O)n3C	none
COc1ccc(CCNC(=O)COc2ccc(S(=O)(=O)N3CCOCC3)cc2)cc1	none
CCOC(=O)c1c(-c2ccccc2)csc1NC(=O)c1cccc(N2C(=O)CCC2=O)c1	CYP2C9 inhib 84
CC(=O)C1C(c2ccccc2OC(F)F)NC(=O)NC1(O)C(F)(F)F (stereo not drawn)	none
Cc1ccccc1OCc1nnc(SCC(=O)Nc2ccc3nc(SCC(=O)NC(C)(C)C)sc3c2)n1C	CYP2C19 inh 53, CYP2C9 inhib 75
O=C(CCn1nc(-c2ccccc2)c2ccccc2c1=O)NCC1CCCO1 (stereo not drawn)	CYP2C19 inh 56, CYP2C9 inhib 54
CN(C)c1nc(N)nc(CSc2ncc(Cl)cc2Cl)n1	CYP2C19 inh 64
O=C(Nc1nc(-c2ccc(-c3ccccc3)cc2)cs1)C1CCCO1 (stereo not drawn)	none
O=C(c1ccc2c(c1)N(Cc1ccccc1)C(=O)c1ccccc1S2)N1CCCC1	CYP2C19 inh 63, PostGolgi ctrl 45
CCn1cnc2cc(NCc3ccc(C)cc3)ccc21	CYP2C19 inh 75
CCC(C)NS(=O)(=O)c1ccc(NC(=O)CCC2CCCCC2)cc1 (stereo not drawn)	none
O=S(=O)(c1ccc(F)cc1)N(CCO)CC(O)Cn1c2ccccc2c2ccccc21 (stereo not drawn)	CYP2C19 inh 97, CYP2C9 inhib 57
CSc1nc(-c2ccccc2)c(-c2ccccc2)[nH]1	none
N#CC1=C(N)Oc2n[nH]c(-c3cccs3)c2C1c1cccs1 (stereo not drawn)	none
O=C(C1COc2ccccc2O1)N1CCCC1 (stereo not drawn)	none
CC1(C)NC(=O)N(CCCOc2ccc3c(c2)CCC3)C1=O	CYP2C19 inh 90
Cc1ccc2[nH]c3c(=O)n(CCc4cnc[nH]4)cnc3c2c1	CYP2C19 inh 99, CYP2C9 inhib 97
C=CCn1c(N)c(C(=O)Nc2cccc(C)c2)c2nc3ccccc3nc21	PostGolgi ctrl 35.0
O=C1c2ccccc2C(Nc2ccc(Cl)cn2)N1c1cccnc1 (stereo not drawn)	CYP2C19 inh 85
COc1ccc(C(=O)Nc2nccs2)cc1OC	none
CCCCSc1cc(C)nc2ncnn12	none (no result: PostGolgi ctrl, PostGolgi yeast)
c1ccc(-c2ccc(OCCCn3cncn3)cc2)cc1	CYP2C19 inh 70, PostGolgi ctrl 89, PostGolgi yeast 97, CYP2C9 inhib 71
O=C(c1cc2ccccc2oc1=O)N(Cc1ccco1)C1CCS(=O)(=O)C1 (stereo not drawn)	none
Cn1c(=O)[nH]c(=O)c2c1nc(N1CCCC1)n2CCSc1nc2ccccc2[nH]1	none
O=C1c2ccccc2C(=O)C1Cc1cccc2ccccc12	CYP2C9 inhib 66.5
CCOC(=O)C1CCN(C(=O)c2ccc(Br)o2)CC1	CYP2C19 inh 82, CYP2C9 inhib 70
Cc1nnc(NC(=O)C2CCCN(c3ncccn3)C2)s1 (stereo not drawn)	none
COc1ccc(C)cc1S(=O)(=O)N(CC(=O)NCc1ccc(Cl)cc1)Cc1ccccc1	CYP2C19 inh 72, CYP2C9 inhib 89
COc1ccc(NC(=O)CN2CCN(c3ccc(Cl)cc3)CC2)c(OC)c1	none
CC(C)Cn1c(=O)c(C(=O)NCc2ccccn2)c(O)c2ccccc21	PostGolgi ctrl 31
C=CCn1c(NCc2ccc3c(c2)OCO3)nc2ccccc21	CYP2C19 inh 95, CYP2C9 inhib 73
O=C(O)c1ccc(S(=O)(=O)NC2CCCCC2)cc1	none
CCC(CO)NCCNC(CC)CO (stereo not drawn)	none
CCOc1ccc(-c2nn(-c3ccccc3)cc2/C=C(\C#N)S(=O)(=O)c2ccccc2)cc1C	none
COC(=O)c1cn(CCOc2ccc(C)cc2)c2ccccc12	CYP2C19 inh 68.7, CYP2C9 inhib 70.4
Cc1cc(C)cc(OCC(O)CN2C(=O)NC(C)(C)C2=O)c1 (stereo not drawn)	CYP2C19 inh 72
Cc1ccc(C)c(NC(=O)c2sc(Cl)nc2-c2ccccc2)c1	none
COc1ccc(-c2nnc(SCC(=O)Nc3cccc(Cl)c3)o2)cc1	none
CCC(C)[C@H](N)c1nnc(SCC(=O)c2ccc(Cl)cc2)o1 (stereo partly drawn)	CYP2C19 inh 100, CYP2C9 inhib 71
Cc1ccc2c([N+](=O)[O-])c(C)ccc2n1	none
CCc1nn(CC(=O)NCCCN(CC)Cc2ccccc2)c(=O)c2cc3sccc3n12	none
Cc1ccc(N(C(=O)c2csnn2)C(C(=O)NC(C)(C)C)c2ccncc2)cc1 (stereo not drawn)	none
O=c1oc2c(CN3CCCCC3)c(O)ccc2cc1-c1nc2ccccc2[nH]1	CYP2C19 inh 54, CYP2C9 inhib 52 (no result: PostGolgi ctrl, PostGolgi yeast)
Cc1ccc(NS(=O)(=O)c2cccc(C(=O)OCC(=O)NCc3ccco3)c2)cc1	CYP2C19 inh 59, CYP2C9 inhib 86
Cc1ccc(NC(=S)N2CCN(C3CCCCC3)CC2)cc1	none
Cc1cccc(NC(=O)N2CCC(NC(=O)c3ccccc3C)CC2)c1	none
CC(=O)OCCn1c(Br)nc2c1c(=O)[nH]c(=O)n2C	none
COc1ccc(NC(=O)C(c2ccc(OC)cc2)N(C)C(=O)c2cnccn2)cc1 (stereo not drawn)	none

Bioassay records as filed in PubChem.
